Compounds without any hit were thinned out: in the full panel of roughly 79,000, 15% have a hit. Values without a mark were called inactive. Calls of active or inactive are those of the source. Rule as the data show it: active = growth inhibition above about 70%; inactive = the rest.

Test [1] in a line: NCI Yeast Anticancer Drug Screen. Data for the rad50 strain (AID 155).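 Also: 0% = growth of vehicle-only cultures of the same strain.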 Particulars: S. cerevisiae rad50 strain growth inhibition, stronger effect = higher value. The gist of the method:
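Genetically altered yeast (DNA repair pathway); compound treatment; growth inhibition vs vehicle ctrl.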

Test [2] is described as follows: NCI Yeast Anticancer Drug Screen. Data for the mec2-1 strain (AID 157). Particulars: S. cerevisiae mec2-1 strain, stronger effect = higher value. A digest of the protocol:
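Using mec2-1 yeast: add compound, measure growth, express inhibition versus vehicle-treated cultures.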

Test [3] can be described thus: NCI Yeast Anticancer Drug Screen. Data for the sgs1 mgt1 strain (AID 161).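 Also: 0% = growth of cultures given vehicle only.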 The note with it: S. cerevisiae sgs1 mgt1 strain, stronger effect = higher value. The gist of the method:
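Percent growth inhibition was derived by comparing compound-exposed mutant yeast with vehicle-exposed cultures. The strain carries alterations in DNA damage repair.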

A short description of test [4]: NCI Yeast Anticancer Drug Screen. Data for the cln2 rad14 strain (AID 165).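 Also: 0% = growth equal to vehicle treated cultures.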 Particulars: S. cerevisiae cln2 rad14 strain, stronger effect = higher value. A digest of the protocol: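 Yeast strain cln2 rad14, bearing defects in cell cycle control and DNA repair, serves as the test system; values reflect growth inhibition compared with vehicle.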
The nature of test [5]: NCI Yeast Anticancer Drug Screen. Data for the bub3 strain (AID 167). The note with it: S. cerevisiae bub3 mutant strain, stronger effect = higher value. A digest of the protocol: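 Yeast carrying a defined mutation is treated with each compound, and growth is compared with that of vehicle-exposed cells to give inhibition.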
Test [6] in a line: NCI Yeast Anticancer Drug Screen. Data for the mlh1 rad18 strain (AID 175). Particulars: S. cerevisiae mlh1 rad18 strain growth inhibition, stronger effect = higher value. The gist of the method: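 Steps: expose repair-defective yeast to compound; measure growth; express inhibition against vehicle-treated controls.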
[7] abbreviates: at 5.0 µM (retest, dose inferred, filed as 0.5).
Where [8] appears, read: at 50.0 µM (retest, dose inferred, filed as 5.0).

As to `ClC1=C(Cl)C(Cl)=C(Cl)C1`, the growth inhibition was 6% in test [1] (setting [7]); 93% (active) in test [1] (setting [8]); 88.2% (active) in test [1] (at 50.0 µM); 7% in test [2] (setting [7]); 97% (active) in test [2] (setting [8]); 51.4% in test [2] (at 50.0 µM). The growth inhibition in test [3] (setting [7]) was 10%; in test [3] (setting [8]), 93% (active); in test [3] (at 50.0 µM), 48.5%; in test [4] (setting [7]) it was 5%; in test [4] (setting [8]), 85% (active); in test [4] (at 50.0 µM) it was 3.55%. The growth inhibition in test [5] (setting [7]) was 4%; in test [5] (setting [8]) it was 96% (active); in test [5] (at 50.0 µM) it was 79.9% (active); in test [6] (setting [7]), 0%; in test [6] (setting [8]), 96% (active); in test [6] (at 50.0 µM), 91.5% (active).
For the molecule `O=[N+]([O-])C1CCC(C2=CSC3CCCCC3N2)CC1` (configuration not stated), the growth inhibition in test [1] (setting [7]) was 12%; in test [1] (setting [8]) it was 7%; in test [1] (at 50.0 µM), 34.6%; in test [2] (setting [7]) it was -16%; in test [2] (setting [8]), 44%; in test [2] (at 50.0 µM) it was 57.5%. For the same molecule, the growth inhibition is -9% in test [3] (setting [7]); 23% in test [3] (setting [8]); 38.8% in test [3] (at 50.0 µM); 23% in test [4] (setting [7]); 31% in test [4] (setting [8]); 11.4% in test [4] (at 50.0 µM). For the same molecule, the growth inhibition in test [5] (setting [7]) was 0%; in test [5] (setting [8]) it was 52%; in test [5] (at 50.0 µM), 67.8%; in test [6] (setting [7]), -1%; in test [6] (setting [8]), 60%; in test [6] (at 50.0 µM), 18%.
Consider `COC(=O)C(=Cc1c[nH]c2ccccc12)C(=O)OC`, for which the growth inhibition in test [1] (setting [7]) was -12%; in test [1] (setting [8]) it was 0%; in test [1] (at 50.0 µM), 11.6%; in test [2] (setting [7]), 4%; in test [2] (setting [8]), 2%; in test [2] (at 50.0 µM) it was 30.3%. Also, the growth inhibition in test [3] (setting [7]) is -1%; in test [3] (setting [8]), -6%; in test [3] (at 50.0 µM), 4.55%; in test [4] (setting [7]) it was -1%; in test [4] (setting [8]), -4%; in test [4] (at 50.0 µM), 16.3%. Moreover, the growth inhibition was -3% in test [5] (setting [7]); 2% in test [5] (setting [8]); 10.6% in test [5] (at 50.0 µM); -18% in test [6] (setting [7]); -17% in test [6] (setting [8]); 10.8% in test [6] (at 50.0 µM).
On to `CCc1ccc(/C=C/c2ccc([N+](=O)[O-])cc2)nc1`, for which the growth inhibition in test [1] (setting [7]) is 0%; in test [1] (setting [8]) it was 68%; in test [1] (at 50.0 µM) it was 62.2%; in test [2] (setting [7]) it was -5%; in test [2] (setting [8]) it was 41%; in test [2] (at 50.0 µM), 40.6%. Moreover, the growth inhibition in test [3] (setting [7]) is -5%; in test [3] (setting [8]), 42%; in test [3] (at 50.0 µM), 33.5%; in test [4] (setting [7]) it was 6%; in test [4] (setting [8]) it was 39%; in test [4] (at 50.0 µM) it was 7.1%. The growth inhibition in test [5] (setting [7]) is -5%; in test [5] (setting [8]) it was -8%; in test [5] (at 50.0 µM) it was 45.9%; in test [6] (setting [7]), 3%; in test [6] (setting [8]), 44%; in test [6] (at 50.0 µM) it was 69.5%.
Consider `Cc1ccc(NC(=O)Oc2ccc(C(C)(C)C)cc2Br)cc1NC(=O)Oc1ccc(C(C)(C)C)cc1Br`, for which the growth inhibition in test [1] (setting [7]) was 8%; in test [1] (setting [8]), 26%; in test [1] (at 50.0 µM), 40.1%; in test [2] (setting [7]) it was -4%; in test [2] (setting [8]) it was 13%; in test [2] (at 50.0 µM), 60%. Also, the growth inhibition in test [3] (setting [7]) is 3%; in test [3] (setting [8]) it was 14%; in test [3] (at 50.0 µM) it was 49.7%; in test [4] (setting [7]), 2%; in test [4] (setting [8]), 11%; in test [4] (at 50.0 µM), 19.9%. The growth inhibition in test [5] (setting [7]) is 0%; in test [5] (setting [8]) it was 28%; in test [5] (at 50.0 µM), 28.4%; in test [6] (setting [7]) it was 4%; in test [6] (setting [8]) it was 53%; in test [6] (at 50.0 µM), 79.2% (active).
Consider `FC(F)(F)c1[nH]nc(-c2ccc(Cl)cc2)c1N=NN1CCOCC1`, for which the growth inhibition was 98% (active) in test [1] (setting [7]); 96% (active) in test [1] (setting [8]); 94.6% (active) in test [1] (at 50.0 µM); 99% (active) in test [2] (setting [7]); 94% (active) in test [2] (setting [8]); 95.8% (active) in test [2] (at 50.0 µM). For the same molecule, the growth inhibition in test [3] (setting [7]) is 99% (active); in test [3] (setting [8]), 94% (active); in test [3] (at 50.0 µM) it was 95.4% (active); in test [4] (setting [7]), 99% (active); in test [4] (setting [8]), 98% (active); in test [4] (at 50.0 µM), 91.2% (active). Further, the growth inhibition in test [5] (setting [7]) was 99% (active); in test [5] (setting [8]) it was 98% (active); in test [5] (at 50.0 µM) it was 82.5% (active); in test [6] (setting [7]), 99% (active); in test [6] (setting [8]), 97% (active); in test [6] (at 50.0 µM) it was 93.6% (active).
Regarding `CCOC(=O)C(=Cc1ccccc1Br)C(=O)OCC`, the growth inhibition is 16% in test [1] (setting [7]); 92% (active) in test [1] (setting [8]); 78.5% (active) in test [1] (at 50.0 µM); 33% in test [2] (setting [7]); 94% (active) in test [2] (setting [8]); 92.5% (active) in test [2] (at 50.0 µM). The growth inhibition is 20% in test [3] (setting [7]); -18% in test [3] (setting [8]); 96.5% (active) in test [3] (at 50.0 µM); 17% in test [4] (setting [7]); 93% (active) in test [4] (setting [8]); 67.8% in test [4] (at 50.0 µM). Further, the growth inhibition in test [5] (setting [7]) is 26%; in test [5] (setting [8]), 96% (active); in test [5] (at 50.0 µM), 95.7% (active); in test [6] (setting [7]) it was 14%; in test [6] (setting [8]), 97% (active); in test [6] (at 50.0 µM), 96.2% (active).
For `Oc1ccc(Cc2cccc(Br)c2)c(O)c1`, the growth inhibition in test [1] (setting [7]) was -2%; in test [1] (setting [8]) it was 99% (active); in test [1] (at 50.0 µM), 99.3% (active); in test [2] (setting [7]), -4%; in test [2] (setting [8]), 99% (active); in test [2] (at 50.0 µM) it was 99.3% (active). Also, the growth inhibition in test [3] (setting [7]) was -2%; in test [3] (setting [8]), 99% (active); in test [3] (at 50.0 µM) it was 99.3% (active); in test [4] (setting [7]), -9%; in test [4] (setting [8]) it was 99% (active); in test [4] (at 50.0 µM), 99.2% (active). The growth inhibition in test [5] (setting [7]) is -3%; in test [5] (setting [8]), 99% (active); in test [5] (at 50.0 µM), 99.4% (active); in test [6] (setting [7]), -3%; in test [6] (setting [8]), 99% (active); in test [6] (at 50.0 µM), 99.2% (active).
With `COC(=O)C(=O)CC(=O)c1cccc(Cl)c1`, the growth inhibition in test [1] (setting [7]) was 16%; in test [1] (setting [8]), 99% (active); in test [1] (at 50.0 µM), 74.5% (active); in test [2] (setting [7]) it was 18%; in test [2] (setting [8]) it was 100% (active); in test [2] (at 50.0 µM) it was 77% (active). In addition, the growth inhibition in test [3] (setting [7]) is 18%; in test [3] (setting [8]), 99% (active); in test [3] (at 50.0 µM), 64.2%; in test [4] (setting [7]), 6%; in test [4] (setting [8]), 99% (active); in test [4] (at 50.0 µM) it was 21.8%. The growth inhibition in test [5] (setting [7]) was 13%; in test [5] (setting [8]) it was 99% (active); in test [5] (at 50.0 µM) it was 82.7% (active); in test [6] (setting [7]), 12%; in test [6] (setting [8]), 99% (active); in test [6] (at 50.0 µM) it was 74.7% (active).
